Results as given in PubChem BioAssay (EPA / NIEHS).
Several values for one entry are separate records, joined by “and”; a condition that tells them apart may be missing. Equal entries are not always repeated. Results filed as inconclusive are left out. The source holds several records for some structures; these can differ, active in one and inactive in another. Activity calls are given as the source filed them. Rule for the calls, unless noted: active = hit-call score of the fitted dose curve at least 0.9, where 1 is the maximum; inconclusive = response in the unintended direction; inactive = score below 0.9.

Key:
[1] = biological target: Aryl hydrocarbon receptor (Homo sapiens) (UniProt P35869); test: ATG_Ahr_CIS: Attagene CIS-FACTORIAL HepG2 Assay for human Aryl Hydrocarbon Receptor (Ahr) (AID 2282930; active = hit-call score of the fitted dose curve at least 0.9, where 1 is the maximum; inactive = score below 0.9); conditions: HepG2 AhR cis-factorial reporter transcription; actives raise or lower the signal
Method in brief: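 Values derive from bidirectional fitting against DMSO negative control. Underlying signal: cis-element reporter mRNA in transiently transfected HepG2, harvested 24 h post-dose and measured by RT-PCR plus capillary electrophoresis.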

[2] = ATG_M_61_CIS: Attagene CIS-FACTORIAL HepG2 Assay for M61 Transcription Factor (Internal Marker) (AID 2282937; active = hit-call score of the fitted dose curve at least 0.9, where 1 is the maximum; inactive = score below 0.9); conditions: HepG2 Attagene CIS-FACTORIAL M61 internal marker reporter; actives raise or lower the signal
Method in brief: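 HepG2 cells transiently transfected with cis-element-driven multiple reporter transcription units, dosed for 24 h. Reporter mRNA measured by RT-PCR, 6-FAM primer-extension labelling, HpaI digestion and capillary electrophoresis; bidirectional fit versus DMSO baseline.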

[3] = ATG_PBREM_CIS: Attagene CIS-FACTORIAL HepG2 Assay for human Phenobarbital-responsive Enhancer Module (PBREM) (AID 2282955; active = hit-call score of the fitted dose curve at least 0.9, where 1 is the maximum; inactive = score below 0.9); conditions: HepG2 PBREM cis-reporter, Attagene multiplexed transcription; actives raise or lower the signal
Method in brief: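 HepG2 cells transiently transfected with multiple cis-regulated reporter transcription units; endogenous factor activity at the PBREM element measured as reporter mRNA 24 h after dosing, via RT-PCR and capillary electrophoresis of fluorescent fragments; bidirectional fitting versus DMSO.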

[4] = ATG_PXRE_CIS: Attagene CIS-FACTORIAL HepG2 Assay for human Pregnane X Receptor Element (PXRE) (AID 2282957; active = hit-call score of the fitted dose curve at least 0.9, where 1 is the maximum; inactive = score below 0.9); conditions: HepG2 Attagene CIS-FACTORIAL PXRE reporter, mRNA; actives raise or lower the signal
Method in brief: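 Using HepG2 transfected with multiple reporter transcription units, endogenous factor-driven transcription was scored as reporter mRNA after 24 h exposure.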

[5] = ATG_PPRE_CIS: Attagene CIS-FACTORIAL HepG2 Assay for human Peroxisome Proliferator-activated Response Element (PPRE) (AID 2282958; active = hit-call score of the fitted dose curve at least 0.9, where 1 is the maximum; inactive = score below 0.9); conditions: HepG2 PPRE cis-element reporter, Attagene transcription factor profiling; actives raise or lower the signal
Method in brief: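 HepG2 cells transiently transfected with multiplexed cis-element reporter units measure endogenous transcription factor activity. After 24 h compound exposure, reporter mRNA is quantified by RT-PCR, 6-FAM labeling, HpaI digestion and capillary electrophoresis; bidirectional fits are made against DMSO baseline.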

[6] = ATG_Oct_MLP_CIS: Attagene CIS-FACTORIAL HepG2 Assay for human Octamer-Binding Transcription Factor (Oct) (AID 2282993; active = hit-call score of the fitted dose curve at least 0.9, where 1 is the maximum; inactive = score below 0.9); conditions: HepG2 Attagene cis-factorial Oct reporter, mRNA; actives raise or lower the signal
Method in brief: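 Read-out: reporter mRNA via RT-PCR plus capillary electrophoresis of 6-FAM-labelled fragments. Transiently transfected HepG2, 24 h exposure, endogenous TF activity on cis elements. Gain or loss of signal fitted relative to DMSO.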

[7] = biological target: human Peroxisome Proliferator-activated Receptor alpha (PPARa), PPARA (gene 5465) (UniProt Q07869); test: ATG_PPARa_TRANS: Attagene TRANS-FACTORIAL HepG2 Assay for human Peroxisome Proliferator-activated Receptor alpha (PPARa) (AID 2283001);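 for AC50: potency for gain of reporter signal over DMSO so agonist or activator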
Method in brief: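 Cells (HepG2) are transfected with multiple reporter transcription units, exposed to chemical for 24 h, then total RNA is reverse-transcribed and amplified. Labelled products are quantified by capillary electrophoresis; induction is referenced to DMSO.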

[8] = biological target: Peroxisome proliferator-activated receptor gamma (Homo sapiens) (UniProt P37231); test: ATG_PPARg_TRANS: Attagene TRANS-FACTORIAL HepG2 Assay for human Peroxisome Proliferator-activated Receptor-gamma (PPARg) (AID 2283007)
Method in brief: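 HepG2 cells transiently transfected with multiplexed GAL4-UAS reporter units and exogenous chimeric NR-Gal4 proteins; reporter mRNA quantified after 24 h compound exposure by RT-PCR, fluorescent labelling, HpaI digestion and capillary electrophoresis; gain-of-signal fitted versus DMSO baseline.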

[9] = biological target: Retinoic acid receptor RXR-alpha (Homo sapiens) (UniProt P19793); test: ATG_RXRa_TRANS: Attagene TRANS-FACTORIAL HepG2 Assay for human Retinoid X Receptor alpha (RXRa) (AID 2283012)
Method in brief: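 Measures exogenous chimeric NR-GAL4 activity in transfected HepG2 liver cells after 24 h of dosing. Induced reporter mRNA was detected by RT-PCR with capillary electrophoresis, and gain of signal was analysed against DMSO.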

[10] = biological target: Cellular tumor antigen p53 (Homo sapiens) (UniProt P04637); test: TOX21_p53_BLA_p2_ratio: Tox21 HCT-116 p53 Agonism Beta-lactamase Assay, Ratio, Phase 2 (AID 2283592)
Method in brief: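 Plated HCT116 p53-bla cells (4000/well) received compound after 5 h, then 16 h at 37C/5% CO2. CCF4-AM added, 2 h RT. Ratio of 460 to 530 nm emission taken as the p53 reporter signal.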

[11] = biological target: Cellular tumor antigen p53 (Homo sapiens) (UniProt P04637); test: TOX21_p53_BLA_p5_ratio: Tox21 HCT-116 p53 Agonism Beta-lactamase Assay, Ratio, Phase 5 (AID 2283599)
Method in brief: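 HCT-116 cells carrying a p53-inducible beta-lactamase reporter were seeded at 4000 cells/well and dosed after 5 h with compound in DMSO (217-fold dilution). After 16 h at 37C, CCF4-AM substrate was added for 2 h, and the 460/530 nm emission ratio was scored as gain-of-signal versus DMSO.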

[12] = TOX21_p53_BLA_p5_viability: Viability Assessment in the Tox21 HCT-116 p53 Agonism Beta-lactamase Assay, Phase 5 (AID 2283600)
Method in brief: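 Workflow: seed 4000 cells per well, wait 5 h, add compounds (DMSO, 217-fold dilution), incubate 16 h, load CCF4-AM 2 h, add CellTiter-Glo, read luminescence after 30 min.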

[13] = biological target: Cellular tumor antigen p53 (Homo sapiens) (UniProt P04637); test: TOX21_p53_BLA_p4_ratio: Tox21 HCT-116 p53 Agonism Beta-lactamase Assay, Ratio, Phase 4 (AID 2283601)
Method in brief: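 HCT116 cells carrying an inducible beta-lactamase reporter were plated at 4000 cells/well, rested 5 h, then exposed to compounds in DMSO (217-fold dilution) for 16 h at 37C. CCF4-AM substrate was loaded 2 h at room temperature; 460/530 nm emission ratio scored gain-of-signal versus DMSO.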

[14] = ACEA_ER_AUC_viability: ACEA Biosciences xCELLigence Real-Time Cell Analysis on Estrogen Receptor Agonism for Viability (AID 2283782);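 note: hit means loss of impedance signal meaning reduced cell growth or viability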
Method in brief: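 Continuous-exposure impedance cell analysis uses T-47D cells in charcoal-stripped serum, eight 1:4 dilutions topping at 100 uM final, biological duplicate. Area under the growth curve at 80 h is fitted against DMSO baseline.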

[15] = biological target: Transcription factor E2F1 (Homo sapiens) (UniProt Q01094); test: ATG_E2F_CIS: Attagene CIS-FACTORIAL HepG2 Assay for human E2F Transcription Factor 1 (AID 2282935; active = hit-call score of the fitted dose curve at least 0.9, where 1 is the maximum; inactive = score below 0.9); conditions: HepG2 Attagene cis-reporter, E2F reporter RNA transcripts; actives raise or lower the signal
Method in brief: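 First, HepG2 cells were transfected with reporter transcription units. Next, they were dosed for 24 h. Then RNA was isolated, converted to cDNA, PCR-amplified, FAM-labeled, HpaI-digested and analyzed by capillary electrophoresis.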

[16] = ATG_GLI_CIS: Attagene CIS-FACTORIAL HepG2 Assay for human Zinc Finger Protein GLI1 (AID 2282945; active = hit-call score of the fitted dose curve at least 0.9, where 1 is the maximum; inactive = score below 0.9); conditions: HepG2, Attagene cis-factorial reporter mRNA, GLI element; actives raise or lower the signal
Method in brief: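 HepG2 cells transiently transfected with cis-promoter multiplexed reporter units report endogenous transcription factor activity. After 24 h chemical exposure, reporter mRNA was quantified by RT-PCR, 6-FAM labelling, HpaI digestion and capillary electrophoresis, with bidirectional fitting against DMSO.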

[17] = ATG_SREBP_CIS: Attagene CIS-FACTORIAL HepG2 Assay for human Sterol Regulatory Element Binding (SREBP) (AID 2282962; active = hit-call score of the fitted dose curve at least 0.9, where 1 is the maximum; inactive = score below 0.9); conditions: HepG2 Attagene cis-factorial SREBP reporter, mRNA; actives raise or lower the signal
Method in brief: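 Endogenous factor activity is measured in HepG2 through multiplexed reporter units under cis-element control. Following a 24 h incubation, reporter transcripts are reverse-transcribed, PCR-amplified and sized by capillary electrophoresis; activity is fitted in both directions relative to DMSO.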

[18] = biological target: human Thyroid Receptor alpha (THRa1), THRA (gene 7067) (UniProt P10827); test: ATG_THRa1_TRANS: Attagene TRANS-FACTORIAL HepG2 Assay for human Thyroid Receptor alpha (THRa1) (AID 2283014)
Method in brief: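 Reporter transcript induction, read by capillary electrophoresis of 6-FAM-labelled RT-PCR products, reflects activity of a transfected THRa1-Gal4 fusion in HepG2 liver cells. Cells were dosed for 24 h; activity was fitted in the positive direction against DMSO.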

[19] = biological target: Cellular tumor antigen p53 (Homo sapiens) (UniProt P04637); test: TOX21_p53_BLA_p3_ratio: Tox21 HCT-116 p53 Agonism Beta-lactamase Assay, Ratio, Phase 3 (AID 2283596)
Method in brief: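 Cells were seeded at 4000/well, rested 5 h at 37C, then dosed with DMSO compound solutions (217-fold dilution) for 16 h. CCF4-AM substrate was loaded for 2 h at room temperature, and the 460/530 nm emission ratio was fitted for gain of signal versus DMSO.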

[20] = ATG_AP_2_CIS: Attagene CIS-FACTORIAL HepG2 Assay for human Activator Protein 2 (AP-2) (AID 2282932; active = hit-call score of the fitted dose curve at least 0.9, where 1 is the maximum; inactive = score below 0.9); conditions: HepG2 AP-2 cis-reporter, Attagene transcription factor profiling; actives raise or lower the signal
Method in brief: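 Cells (HepG2) transfected with promoter-driven reporter constructs, treated 24 h. Total RNA reverse-transcribed, reporter cDNA PCR-amplified, FAM-labelled by primer extension, digested, resolved by capillary electrophoresis. Activity fitted both directions versus DMSO.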

Measured: AC50

Sequence of human Peroxisome Proliferator-activated Receptor alpha (PPARa), PPARA (gene 5465) (Q07869 whole entry, looked up): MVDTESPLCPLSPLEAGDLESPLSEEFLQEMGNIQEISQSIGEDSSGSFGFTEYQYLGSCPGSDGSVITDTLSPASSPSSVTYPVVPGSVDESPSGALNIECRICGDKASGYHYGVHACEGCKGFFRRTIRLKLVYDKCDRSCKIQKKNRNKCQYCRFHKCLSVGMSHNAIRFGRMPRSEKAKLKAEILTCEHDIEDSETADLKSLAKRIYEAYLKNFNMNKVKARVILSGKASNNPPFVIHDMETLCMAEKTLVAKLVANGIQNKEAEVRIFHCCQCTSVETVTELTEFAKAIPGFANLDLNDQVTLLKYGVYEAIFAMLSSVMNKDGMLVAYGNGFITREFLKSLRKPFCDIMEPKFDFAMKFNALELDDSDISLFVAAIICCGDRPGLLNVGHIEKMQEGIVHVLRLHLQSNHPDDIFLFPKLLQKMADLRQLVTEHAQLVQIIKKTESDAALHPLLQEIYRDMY
Sequence of human Thyroid Receptor alpha (THRa1), THRA (gene 7067) (P10827 whole entry, looked up, the tested form may be a part): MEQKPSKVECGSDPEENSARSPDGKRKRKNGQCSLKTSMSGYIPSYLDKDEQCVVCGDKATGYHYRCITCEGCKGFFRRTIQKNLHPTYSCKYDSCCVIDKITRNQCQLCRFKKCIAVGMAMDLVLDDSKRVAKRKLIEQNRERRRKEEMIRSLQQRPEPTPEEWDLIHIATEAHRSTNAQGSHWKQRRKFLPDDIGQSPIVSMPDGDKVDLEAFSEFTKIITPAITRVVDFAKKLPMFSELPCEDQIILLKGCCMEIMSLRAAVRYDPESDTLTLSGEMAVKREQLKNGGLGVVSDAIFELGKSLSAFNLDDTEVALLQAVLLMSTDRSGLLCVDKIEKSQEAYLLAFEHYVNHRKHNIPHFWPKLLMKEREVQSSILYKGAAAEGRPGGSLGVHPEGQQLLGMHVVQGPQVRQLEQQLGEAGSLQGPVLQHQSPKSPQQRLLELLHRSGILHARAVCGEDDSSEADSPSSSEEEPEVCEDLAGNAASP
Sequence of Transcription factor E2F1 (Homo sapiens) (Q01094 whole entry, looked up): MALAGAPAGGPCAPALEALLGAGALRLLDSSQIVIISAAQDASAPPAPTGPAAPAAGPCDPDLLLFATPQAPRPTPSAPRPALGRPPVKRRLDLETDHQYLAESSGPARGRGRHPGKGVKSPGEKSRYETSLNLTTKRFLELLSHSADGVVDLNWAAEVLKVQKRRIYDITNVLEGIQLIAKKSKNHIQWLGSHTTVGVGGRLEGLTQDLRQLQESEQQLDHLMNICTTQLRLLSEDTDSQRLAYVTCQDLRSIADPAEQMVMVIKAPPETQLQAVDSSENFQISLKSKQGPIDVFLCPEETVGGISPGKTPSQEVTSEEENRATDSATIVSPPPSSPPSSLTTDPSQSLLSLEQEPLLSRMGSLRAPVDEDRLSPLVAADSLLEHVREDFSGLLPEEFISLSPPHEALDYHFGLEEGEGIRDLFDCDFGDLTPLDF
Sequence of Peroxisome proliferator-activated receptor gamma (Homo sapiens) (P37231 whole entry, looked up, the tested form may be a part): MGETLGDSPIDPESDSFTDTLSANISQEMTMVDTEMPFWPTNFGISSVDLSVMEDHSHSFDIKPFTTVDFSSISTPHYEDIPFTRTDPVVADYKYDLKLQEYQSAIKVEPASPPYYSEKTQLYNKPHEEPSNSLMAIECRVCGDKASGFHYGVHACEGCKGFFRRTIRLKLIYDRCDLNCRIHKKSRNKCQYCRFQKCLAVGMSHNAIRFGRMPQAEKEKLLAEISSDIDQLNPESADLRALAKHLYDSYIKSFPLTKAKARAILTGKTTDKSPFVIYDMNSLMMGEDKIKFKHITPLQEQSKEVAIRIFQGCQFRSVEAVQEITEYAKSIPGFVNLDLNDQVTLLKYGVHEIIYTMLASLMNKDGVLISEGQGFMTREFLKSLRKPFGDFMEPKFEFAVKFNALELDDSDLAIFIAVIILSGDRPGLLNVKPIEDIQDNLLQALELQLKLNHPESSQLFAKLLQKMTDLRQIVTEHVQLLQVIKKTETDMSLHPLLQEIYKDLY
Sequence of Aryl hydrocarbon receptor (Homo sapiens) (P35869 whole entry, looked up): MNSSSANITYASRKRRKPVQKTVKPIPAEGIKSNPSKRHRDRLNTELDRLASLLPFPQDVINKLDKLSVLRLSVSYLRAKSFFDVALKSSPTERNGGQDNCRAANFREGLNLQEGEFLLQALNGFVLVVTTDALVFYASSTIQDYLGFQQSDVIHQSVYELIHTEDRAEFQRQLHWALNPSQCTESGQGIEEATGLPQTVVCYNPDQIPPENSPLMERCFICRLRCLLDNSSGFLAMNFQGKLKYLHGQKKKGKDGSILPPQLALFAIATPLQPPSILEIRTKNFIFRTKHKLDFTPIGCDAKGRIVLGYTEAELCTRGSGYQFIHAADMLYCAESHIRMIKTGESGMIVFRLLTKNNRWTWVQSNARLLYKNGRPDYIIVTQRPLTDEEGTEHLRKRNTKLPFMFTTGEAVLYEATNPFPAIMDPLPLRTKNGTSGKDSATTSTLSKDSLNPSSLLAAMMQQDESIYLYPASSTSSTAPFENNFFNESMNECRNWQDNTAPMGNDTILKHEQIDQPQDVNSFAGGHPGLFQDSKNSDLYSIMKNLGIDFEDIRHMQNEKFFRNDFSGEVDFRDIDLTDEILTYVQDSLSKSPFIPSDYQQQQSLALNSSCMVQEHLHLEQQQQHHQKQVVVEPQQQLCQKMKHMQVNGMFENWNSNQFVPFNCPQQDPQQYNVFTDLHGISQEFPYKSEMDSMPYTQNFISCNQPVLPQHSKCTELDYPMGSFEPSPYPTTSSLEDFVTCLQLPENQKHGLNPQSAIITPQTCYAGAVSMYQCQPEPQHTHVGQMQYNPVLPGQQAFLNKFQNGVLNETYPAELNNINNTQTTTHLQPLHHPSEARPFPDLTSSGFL
Sequence of Cellular tumor antigen p53 (Homo sapiens) (P04637 whole entry, looked up): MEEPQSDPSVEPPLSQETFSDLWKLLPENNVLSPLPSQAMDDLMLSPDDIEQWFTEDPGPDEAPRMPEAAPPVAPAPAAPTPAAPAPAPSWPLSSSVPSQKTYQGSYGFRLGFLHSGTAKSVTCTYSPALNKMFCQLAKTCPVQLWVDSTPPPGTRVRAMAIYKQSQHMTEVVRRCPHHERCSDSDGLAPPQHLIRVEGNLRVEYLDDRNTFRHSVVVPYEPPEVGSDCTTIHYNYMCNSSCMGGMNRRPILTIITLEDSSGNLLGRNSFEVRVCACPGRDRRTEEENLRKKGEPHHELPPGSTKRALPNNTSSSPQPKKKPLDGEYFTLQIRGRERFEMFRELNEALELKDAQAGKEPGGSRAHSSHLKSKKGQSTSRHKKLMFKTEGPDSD
Sequence of Retinoic acid receptor RXR-alpha (Homo sapiens) (P19793 whole entry, looked up, the tested form may be a part): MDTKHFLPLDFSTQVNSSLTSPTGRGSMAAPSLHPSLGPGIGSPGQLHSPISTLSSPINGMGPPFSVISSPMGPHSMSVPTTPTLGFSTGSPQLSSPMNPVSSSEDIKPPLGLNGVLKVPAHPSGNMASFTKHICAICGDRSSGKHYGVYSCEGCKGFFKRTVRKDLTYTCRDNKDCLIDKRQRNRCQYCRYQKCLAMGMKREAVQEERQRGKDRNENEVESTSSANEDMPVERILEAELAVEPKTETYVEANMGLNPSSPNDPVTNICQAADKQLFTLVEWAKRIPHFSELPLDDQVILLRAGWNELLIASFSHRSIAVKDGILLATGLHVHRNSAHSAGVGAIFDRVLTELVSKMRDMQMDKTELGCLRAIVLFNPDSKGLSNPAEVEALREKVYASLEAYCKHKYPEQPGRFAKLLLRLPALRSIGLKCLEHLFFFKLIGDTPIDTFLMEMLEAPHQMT

O=c1c2ccccc2c(=O)c2c1cc(Cl)c1[nH]c3c([nH]c12)c(Cl)cc1c(=O)c2ccccc2c(=O)c13
active: [1] 33.6 µM | [4] 11.2 µM | [8] 40.5 µM | [14] 6.28 µM
not listed: [15] | [16] | [17] | [18] | [19] | [20]
inactive: all other assays above

Nc1ccccc1
not listed: [1] | [3] | [4] | [6] | [8] | [12] | [20]
inactive: all other assays above

N#CCCCCC#N
not listed: [2] | [7] | [8] | [14] | [20]
inactive: all other assays above

CCCCCCCCCCCCCCCC[N+](C)(C)C
inactive: [2] | [16] | [3] | [5] | [17] | [9]
active: [1] 35.5 µM | [15] 24.2 µM | [4] 20.3 µM | [6] 26.8 µM | [7] 49.2 µM | [8] 27.4 µM | [14] 10.9 µM

C=CC(=O)OCCO
active: [17] 172 µM | [6] 100 µM | [14] 46.4 µM
not listed: [1] | [5] | [8] | [16]
inactive: all other assays above

O=C1C(Cl)=C(Cl)C(=O)C(Cl)=C1Cl
active: [10] 13.7 µM | [19] 4.93 µM | [11] 15.4 µM and 34.8 µM | [12] 57.6 µM and 56.4 µM | [13] 84.7 µM | [14] 81.6 µM
inactive: [20] | [15] | [2] | [3] | [4] | [5] | [17] | [6] | [7] | [8] | [9] | [18] | [10] | [19] | [13]

C=C(Cl)CCl
not listed: [1] | [2] | [3] | [4] | [14] | [15] | [16] | [17]
inactive: all other assays above

CCCCNP(N)(N)=S
not listed: [1] | [3] | [4] | [7] | [8] | [9]
inactive: all other assays above

Cl/C=C\CCl
inactive: [2] | [16] | [3] | [4] | [5] | [17] | [6] | [7] | [8] | [18] | [14]

CC(O)CN(CC(C)O)CC(C)O (stereo not given)
not listed: [1] | [5] | [6] | [8] | [9]
inactive: all other assays above

N#CCCCl
not listed: [1] | [5] | [8] | [13] | [14] | [18] | [20]
inactive: all other assays above

CC(=O)/C=C/c1ccccc1
active: [7] 38.8 µM | [8] 32.1 µM | [14] 85.1 µM
inactive: [1] | [15] | [2] | [3] | [5] | [17] | [6] | [9]

c1cc(OCC2CO2)ccc1Cc1ccc(OCC2CO2)cc1 (stereo not given)
active: [20] 57.9 µM | [4] 8.22 µM | [5] 51.5 µM | [6] 25.3 µM | [19] 75.1 µM and 79.5 µM | [13] 65.9 µM and 82.3 µM
inactive: [15] | [16] | [3] | [9] | [10] | [11] | [12]

CCC(Br)(CC)C(=O)NC(N)=O
active: [4] 48.5 µM
not listed: [6] | [7] | [8] | [12] | [13] | [19]
inactive: all other assays above
